SNCA expr inh: reduces expression of the alpha-synuclein gene | HEK-293 SNCA-luciferase knock-in, luminescence, 24 h | Potency, µM (top dose mostly 57.2 µM), inactives show at the top dose activity change, negative = inhibition, actives largely listed as inhibitors | 140,000 compounds, 0.17% hits;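 note: plate controls were DMSO cells for no effect and cell-free wells for full effect; nearly all actives have a fitted effect of over 45% in size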
HEK cytotox: cytotoxic compounds in HEK 293 cells. HEK 293 viability, ATP luminescence (CellTiter-Glo), 48-72 h. Potency, µM (doses to about 115 µM), without a hit: at the top dose activity change, negative = cytotoxicity, hits mostly inhibitors. 94,000 compounds, 6.6% hits; note: nearly all actives have a fitted effect of over 60% in size
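Read-out: CellTiter-Glo ATP luminescence. Cells: HEK 293, 250 cells/well. Exposure: 48 or 72 hr, 37 degree Celsius.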
hNpr1 antagonist: antagonists of human natriuretic peptide receptor Npr1 | P16066 | HEK293 hNpr1 GloSensor cGMP, ANP-stimulated luminescence | Potency, µM (doses to about 46.3 µM), inactives show top-dose activity change, negative = inhibition, most hits filed as inhibitors | 76,000 compounds, 1.6% hits | AID 1347048; calls by dose curve; note: nearly all actives have a fitted effect of over 60% in size
Target sequence (P16066 whole entry, looked up): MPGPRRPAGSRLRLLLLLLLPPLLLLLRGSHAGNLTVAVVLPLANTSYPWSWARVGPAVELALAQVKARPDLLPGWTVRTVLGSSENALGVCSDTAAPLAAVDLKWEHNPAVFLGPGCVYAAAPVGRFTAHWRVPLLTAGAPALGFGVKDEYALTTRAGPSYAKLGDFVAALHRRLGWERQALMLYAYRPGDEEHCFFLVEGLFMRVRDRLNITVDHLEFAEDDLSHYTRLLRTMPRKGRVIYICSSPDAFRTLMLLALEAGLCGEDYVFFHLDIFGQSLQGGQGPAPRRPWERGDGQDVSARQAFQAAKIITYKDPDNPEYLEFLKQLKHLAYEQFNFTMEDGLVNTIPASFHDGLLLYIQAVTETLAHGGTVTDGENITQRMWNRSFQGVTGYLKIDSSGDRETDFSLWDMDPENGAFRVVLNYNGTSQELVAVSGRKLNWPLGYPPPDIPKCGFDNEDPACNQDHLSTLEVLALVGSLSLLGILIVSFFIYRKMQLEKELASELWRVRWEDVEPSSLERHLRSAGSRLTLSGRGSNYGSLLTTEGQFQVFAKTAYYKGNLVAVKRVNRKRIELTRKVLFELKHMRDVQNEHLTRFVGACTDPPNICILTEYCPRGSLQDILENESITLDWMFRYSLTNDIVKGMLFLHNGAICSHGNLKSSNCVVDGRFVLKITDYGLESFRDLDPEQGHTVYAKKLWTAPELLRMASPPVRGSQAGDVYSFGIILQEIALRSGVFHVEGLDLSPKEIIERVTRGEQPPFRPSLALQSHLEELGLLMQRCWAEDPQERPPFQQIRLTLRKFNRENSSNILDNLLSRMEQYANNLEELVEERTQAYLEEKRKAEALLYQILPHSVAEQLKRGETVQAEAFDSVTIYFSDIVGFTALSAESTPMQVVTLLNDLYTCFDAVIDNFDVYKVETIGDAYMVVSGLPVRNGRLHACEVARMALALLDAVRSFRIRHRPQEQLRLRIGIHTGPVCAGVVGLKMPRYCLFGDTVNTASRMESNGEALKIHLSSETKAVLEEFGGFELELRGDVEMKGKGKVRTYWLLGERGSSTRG
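Compound pre-incubated 30 min at room temperature on GloSensor-loaded HEK293 cells stably carrying hNpr1 and the pGS-40F cGMP biosensor. Stimulation uses hNppA at 0.1 nM final; luminescence is taken at baseline and 20 min post-agonist.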
Luciferase inh: Photinus pyralis luciferase inhibition; P08659; purified P. pyralis luciferase, luminescence, biochemical; Potency, µM (highest dose often 115 µM), usual class: inhibitors; 76,000 compounds, 2.5% hits; AID 1347043; note: nearly all actives have a fitted effect of over 65% in size
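Luminescence read by CCD imaging after purified firefly luciferase (10nM final) was added to substrate buffer holding 10uM D-luciferin and 10uM ATP, pH 7.5, pre-dosed with compound.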
NIH3T3 tox: cytotoxic compounds in NIH 3T3 cells | NIH 3T3 viability, CellTiter-Glo ATP luminescence, 48-72 h | Potency, µM (highest dose often 96.7 µM), without a hit: at the highest dose activity change, negative = cytotoxicity, usual class: inhibitors | 94,000 compounds, 4.3% hits | AID 1345082; note: nearly all actives have a fitted effect of over 55% in size
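Cytotoxicity is measured as loss of cellular ATP: NIH 3T3 cells (400/well) are exposed to compound for 48 or 72 hr at 37 °C, then CellTiter-Glo luminescence is imaged after 10 min at room temperature.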
HEK293 viab: counter-screen for SNCA expression inhibitors: cell viability; AID 1671193; HEK-293-SNCA-luc viability, GF-AFC fluorescence, 24 h; Potency, µM (highest dose often 57.1 µM), for inactives: at the highest dose activity change, negative = cytotoxicity, usual class: cytotoxic; 150,000 compounds, 0.12% hits;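 note: 0% = DMSO-treated cells and -100% = medium-only wells without cells; nearly all actives have a fitted effect of over 30% in size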
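HEK-293-SNCA-luc cells (1500/well) plated 24 h, then exposed 24 h to a dilution series; GF-AFC added 30 min at 37C, fluorescence 405/540 nm; normalised to medium-only and DMSO wells, Hill fit.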
An asterisk follows results filed as active; i = inactive; ? = inconclusive; . = no result given; [ ] = remark or other dose. Shown are actives, neighbours in structure and some others; about 7.4% of the full set was active somewhere. Unless noted, calls come from the whole dose curve; as a rule, active = well fitted curve in the direction sought with a large enough effect; inconclusive = small, poorly fitted or top-dose-only effect, or another doubt; inactive = no such curve, though single readings can be large; an effect the other way counts as inactive or inconclusive. Unless noted, % is set by controls: 0 for no effect and ±100 for the full control effect; potency is the fitted concentration of half-maximal effect.

SMILES	SNCA expr inh	HEK cytotox	hNpr1 antagonist	Luciferase inh	NIH3T3 tox	HEK293 viab
O=C(c1cccc2[nH]ccc12)N1CC(Oc2ccc(-c3nc(-c4ccccc4)no3)cc2)C1	-6%	?	-27%	16µM*	?	?
O=C(Cc1c[nH]c2ncc(-c3cccc(CO)c3)cc12)N1CCOCC1	6%[87.6 µM]	?	-22%[70.6 µM]	i	?	1%[87.6 µM]
CCOCCCNC(=O)CCC1CCN(C(=O)c2ccc(C)cc2)CC1	-4%	i	.	.	i	-2%
CN1C[C@@H](NC(=O)c2ccccc2)C[C@H]1c1nc(-c2ccc3c(c2)OCO3)no1	40%[87.6 µM]	79µM*	-5%[70.6 µM]	i	?	-22%[87.6 µM]
O=C(CC1CCCC1)N1CCC(N2C(=O)[C@H]3CN(Cc4ccccc4)C[C@H]3C2=O)CC1	5%	?	.	.	-38%	-8%
Cc1noc(C)c1[S+](=O)([O-])N1CCN(C(=O)c2nc3cccnc3n(C3CC3)c2=O)CC1	26%	i	.	.	-5%	4%
Cc1ccc(C(=O)N2CCC[C@@H]2C(=O)N2CCC(N3CCOC3=O)CC2)cc1	20%	-7%	.	.	-7%	9%
COc1cccc(CNC(=O)c2ccc3nnc(-c4ccc(Cl)cc4)n3c2)c1	33%	?	.	.	?	-24%
COc1ccc(CN2Cc3[nH]nc(-c4cccc(OC)c4)c3CC2=O)cc1	4%[87.6 µM]	-25%[172 µM]	-12%[70.6 µM]	i	?	-3%[87.6 µM]
CCn1ccc(C(=O)NC2CCCN(c3cc(-c4ccc(OC)cc4)[nH]n3)C2)n1 (stereo unspecified)	19%	?	0%	28µM*	-22%	-12%
COc1cccc(CN2CCNc3cnc(OCc4cccnc4)cc3C2)c1	-2%[87.6 µM]	?	-24%[70.6 µM]	i	?	-9%[87.6 µM]
Cc1cn2nc(C(=O)NCc3ccccn3)cc2c(N2CCCC2)n1	?	12%	8%	i	-24%	1%
COCCNC(=O)c1nc(-c2ccc(Cl)cc2)c2ccccn12	-1%[87.6 µM]	?	-1%[70.6 µM]	i	79µM*	-12%[87.6 µM]
O=C(NCCCc1ccccc1)C1CCCN1C(=O)c1cccc(-c2ccccn2)c1 (stereo unspecified)	0%	-12%	.	.	-34%	-14%
O=[S+]([O-])(c1cccs1)N1CCCC2(CC(c3ccccc3)=NO2)C1 (stereo unspecified)	?	?	.	.	?	-13%
COCCC1(NS(C)(=O)=O)CCN(C(=O)Nc2ccc3c(c2)OCCO3)CC1	4%	2%	4%	i	-3%	-6%
O=C(CCC1CCN(c2cc(NC3CC3)ncn2)CC1)NCc1ccccc1Cl	8.9µM*	?	-24%	?	?	7%
CCc1nnc(NC(=O)c2nc(S(=O)(=O)Cc3cccc(C)c3)ncc2Cl)s1	?	.	.	.	.	20µM*
Cc1ccc(-c2cc(C(=O)N3CCC(c4nc(C5CCOCC5)no4)C3)c3ccccc3n2)cc1C (stereo unspecified)	10µM*	11µM*	?	0.32µM*	?	?
COc1ccc(-c2cc3nc4c(c(=O)n3[nH]2)CCN(C(=O)COc2ccccc2C)C4)cc1	34%	-24%	-10%	14µM*	-19%	-4%
Cc1ccc(CNC(=O)C2CCN(C(=O)c3ncn4c3COC(c3ccccc3)C4)CC2)cc1 (stereo unspecified)	-2%	8%	-10%	16µM*	-1%	-5%
O=C1CC2(CCN(Cc3ccc(C(F)(F)F)cc3)CC2)Oc2ccccc2N1	-20%	45µM*	-27%	i	?	-15%
CCCCOc1ccc(-c2nc(C3CC(=O)N(c4ccc(OC)cc4)C3)no2)cc1 (stereo unspecified)	23%	0%	6%	i	-7%	6%

Screening data: PubChem BioAssay, National Center for Advancing Translational Sciences (NCATS)
